Screen size: about 48,000 compounds; about 13,000 (27%) showed an effect of 50% or more. The list shows a part of the results.
What follows are molecules tested on Wolbachia pipientis (assay: Anti-Wolbachia Cell-Based Screen). Conditions: 5 µM.
Type: functional
Set-up: scale not given: in the data most compounds retested in dose-response had high values

Structure (SMILES)	Percent Effect
Cc1cc(CCC(=O)NCc2ncc[nH]2)ccc1Br	105.6%
CCc1ccc2c(C3CN(C(C)=O)C3)ncn2c1	-3.623%
Cc1nn(CN(CC2CCOC2)C2CC2)c(=O)c2ccccc12 (stereo not drawn)	-4.031%
CC1=C(C(=O)N2CCOC(Cc3cccc(C(F)(F)F)c3)C2)OCCO1 (stereo not drawn)	-4.78%
COC(=O)CCNC(=O)c1cccc(C(=O)N(C)c2ccccc2)c1	2.44%
CCCN(CC(=O)OC)C(=O)c1sc(C)nc1C	1.933%
COc1c(Br)cccc1CCNC(=O)c1ncoc1C	-6.421%
CS(=O)(=O)N1CCC2(CC1)c1ccccc1[C@@H](N1CCSCC1)[C@@H]2O	-3.022%
CCc1ncc2c(n1)CN(C(C)C(=O)N1CCOCC1)CC2 (stereo not drawn)	-13.62%
CS(=O)(=O)NCCC(=O)N1Cc2cnc(-c3ccccc3)nc2C1	16.59%
Cn1cc(CN2CCC[C@]3(C(=O)O)CN(c4ncccn4)C[C@@H]3C2)cn1.O=C(O)C(F)(F)F	8.279%
CCC(Nc1ncnc2sc(C(=O)O)c(C)c12)c1ccnn1C (stereo not drawn)	-0.5167%
CO[C@H]1CNC[C@@H]1NC(=O)c1cc(C)nc2c(C)c(C)ccc12	-8.867%
CCS(=O)(=O)CC(=O)NC(c1ccccc1)C1CCCC1 (stereo not drawn)	90.5%
CC(C)c1nnc(CN2CCCC2C(=O)OCc2ccccc2)o1 (stereo not drawn)	4.736%
CC(C)c1cncnc1-c1cc(F)cc2c1OC(CN)C2 (stereo not drawn)	-15.48%
O=C(Cc1cn2ccccc2n1)N1CCCC(n2ccnc2)C1 (stereo not drawn)	115.6%
COc1ccc(N2CCC(C(=O)/N=c3/[nH]ccs3)CC2)nn1	7.434%
Cc1nn(C)c(C)c1CC(=O)NCc1ccnc(OC2CCCC2)c1	-17.69%
O=C(Nc1ccccc1-c1cccs1)N1CCN(CC(F)F)CC1	-15.51%
Cn1cnc2c1CCN(CC(O)c1ccc3c(c1)OCCO3)C2 (stereo not drawn)	2.698%
COc1cc2nc(C)n(CC(=O)NCCCN(C)C)c(=O)c2cc1OC	20.74%
CCCOCC(=O)N1CCCN(Cc2csc(CC)n2)CC1	2.804%
COc1ccc(CN2CCC=C(C(C)NC(C)=O)C2)cc1 (stereo not drawn)	-15.58%
O=C(Cc1cccc(O)c1)N1CCC2(CC1)c1ccccc1CC2O (stereo not drawn)	-3.302%

Structure (SMILES)	Percent Effect
Cc1cccc(C(=O)N2CCCCC2c2nc(C)cs2)n1 (stereo not drawn)	80.1%
N#CC1(C(=O)N2C[C@H]3CC[C@@H]2CN(Cc2ccncc2)C3)CCOCC1	-3.393%
CCNc1nc2c(s1)C(=O)CN(C(=O)NCc1ccccc1)C2	105.7%
Cc1ccc(CNC(=O)NC2CCCN(c3ncccn3)C2)cn1 (stereo not drawn)	-0.9532%
CNCCN1C(=O)CC[C@H]2CN(c3ncc(F)cn3)CC[C@H]21	-2.163%
Cn1cc(C(=O)Nc2ccc3c(c2)CN(C(=O)c2ccco2)CC3)nn1	12.57%
O=C(NCCCN1CCc2ccccc2C1)c1cccnc1O	6.847%
CC(NC(=O)c1ccc(CS(C)(=O)=O)o1)c1ccc(F)c(F)c1 (stereo not drawn)	-18.18%
CNC(=O)C1CCC(NC(=O)N(C)Cc2c(C)noc2C)CC1 (stereo not drawn)	3.279%
Cc1nc(C)n(CC2CCCN(Cc3cccc(F)c3F)C2)n1 (stereo not drawn)	100.4%
c1csc(-c2noc(CCCNC3CCc4ncnn4C3)n2)c1 (stereo not drawn)	7.784%
Cc1ccc(CC(=O)N2CCCC(c3cc(C)[nH]n3)C2)cn1 (stereo not drawn)	-0.4689%
COCCN(CCc1ccccc1)Cc1nc2c(cnn2C)c(=O)[nH]1	10.98%
CCc1ncnc(N2CCOCC2C2CC2)c1F (stereo not drawn)	106.4%
Cc1cc(CN2C[C@H](OCC3CCOCC3)[C@H]3COC[C@H]32)oc1C.O=C(O)C(F)(F)F	99%
Cc1c(C(=O)N[C@@H]2CC[C@@H](N3CCCC3)[C@@H]2O)[nH]c2ccc(F)cc12	79.42%
COCC1CC2(CCN(C(=O)c3ccccc3C)CC2)CN1C(C)C.O=C(O)C(F)(F)F (stereo not drawn)	101.7%
Cc1cc(-c2cnc(NC3CCCC3)nc2-c2ccc(C)o2)on1	122.4%
COCC(=O)N1CCCC(c2cc(C(F)F)n3ncnc3n2)C1.Cl (stereo not drawn)	109.8%
CC(C)N(C)Cc1cnc2n1CCN(C(=O)Cc1ccccn1)C2.O=C(O)C(F)(F)F.O=C(O)C(F)(F)F	116.4%
O=S(=O)(c1ccc(F)c(F)c1)n1cc(Cl)cn1	96.85%
Cc1cc(NCCNS(=O)(=O)c2cccc(Cl)c2)nc(C)n1	15.59%
OCc1ccc(N2CCN(c3ncccn3)CC2)c(F)c1	10.85%
CNC(=O)CCc1cc(C2CCCCN2C(C)C)nc(C)n1 (stereo not drawn)	119%
Cc1cc(C2CCC2)nc(N(C)Cc2ncccc2C)n1	22.22%

Structure (SMILES)	Percent Effect
COc1ccc(CC(=O)N2CCCC(n3cc(C)cn3)C2)cc1F (stereo not drawn)	-2.795%
c1cnn(CCC2CCCCN2Cc2cnc(C3CCCCC3)nc2)c1 (stereo not drawn)	-23.18%
O=C(NC[C@H]1OC[C@@H](NC2COC2)[C@@H]1O)c1cccs1	4.392%
Cc1cc(C(F)(F)F)c2c(C3CCN(S(=O)(=O)N(C)C)CC3)noc2n1	-7.595%
O=C(Nc1cc(-c2ccccc2)on1)N1CCN(CCO)CC1	-8.087%
Cc1c[nH]c(C2CCCN2C(=O)CCc2c(C)n[nH]c2C)n1 (stereo not drawn)	109.7%
Cc1c(NC(C)C(C)C)cccc1C(=O)NCc1nccn1C (stereo not drawn)	-7.954%
CC(C)CCn1cc(C(C(=O)O)N2CCCN(C3CCCC3)CC2)cn1 (stereo not drawn)	99.16%
CCOCCN1CCN(Cc2nnc(-c3occc3C)o2)CC1	-3.196%
Cc1cn(CCn2ccnc2-c2sccc2C)nn1	-12.56%
Cn1cc(CN2C[C@@H]3CN(Cc4ccoc4)CCO[C@@H]3C2)cn1.O=C(O)C(F)(F)F.O=C(O)C(F)(F)F	1.152%
CN(Cc1ccc(Cl)s1)C(=O)CN1CC(n2cccn2)C1	-39.44%
COc1c(C2CCCN2C(=O)c2cccn2C)c(C)nn1C (stereo not drawn)	-5.9%
CNS(=O)(=O)c1ccc(C(=O)N2CCCC2c2cnn(C)c2)o1 (stereo not drawn)	-2.298%
Cc1cc(=O)[nH]c(SC(C)C(=O)N2CCC(NS(C)(=O)=O)CC2)n1 (stereo not drawn)	-6.463%
COc1ccc(CN2C[C@@H]3COC[C@@H](N4CCN(C)CC4)[C@@H]3C2)cc1.O=C(O)C(F)(F)F.O=C(O)C(F)(F)F.O=C(O)C(F)(F)F	13.92%
CCC(CC)c1cc(CNC(=O)N2CCCC(C(=O)NC)C2)on1 (stereo not drawn)	-0.3036%
CNc1ncccc1CN1CCN(C)CC(C(=O)N(C)C)C1 (stereo not drawn)	106.5%
Cc1ncc(CN(C)c2nc3c(cnn3C(C)(C)C)c(=O)[nH]2)s1	5.937%
O=C(NC1CCCN(c2ccc(OC(F)F)cc2)C1)c1cnc[nH]1 (stereo not drawn)	-8.702%
Cc1nc(CN2CCC(N(C)Cc3nnc(C4CC4)n3C)C2)oc1C (stereo not drawn)	102.1%
Cc1nn(C)c(C)c1CN(Cc1cccn1-c1ncccn1)C(C)C	-15.44%
COc1cccc(SCC(=O)N2CCCC(N3CCCC3=O)C2)c1 (stereo not drawn)	3.036%
